Molecules are shown by their SMILES. “And” between values parts separate entries of the source, which are not always exact repeats. Equal values may be shown once. Out of some 16,000 compounds screened, about 5,800 (36%) were called active. Roughly 23% stayed inconclusive and do not appear here. Some of the results follow. A number with no mark means an inactive call. Calls follow the shape of the dose curve; as a rule, active = well fitted curve in the direction sought with a large enough effect; inconclusive = small, poorly fitted or top-dose-only effect, or effect the other way; inactive = no such curve, though single readings can be large or run the other way.
% is scaled to controls: 0 for no effect and ±100 for the full control effect.

Chain of Cytochrome P450 2C19 (Homo sapiens) (P33261 whole entry, looked up): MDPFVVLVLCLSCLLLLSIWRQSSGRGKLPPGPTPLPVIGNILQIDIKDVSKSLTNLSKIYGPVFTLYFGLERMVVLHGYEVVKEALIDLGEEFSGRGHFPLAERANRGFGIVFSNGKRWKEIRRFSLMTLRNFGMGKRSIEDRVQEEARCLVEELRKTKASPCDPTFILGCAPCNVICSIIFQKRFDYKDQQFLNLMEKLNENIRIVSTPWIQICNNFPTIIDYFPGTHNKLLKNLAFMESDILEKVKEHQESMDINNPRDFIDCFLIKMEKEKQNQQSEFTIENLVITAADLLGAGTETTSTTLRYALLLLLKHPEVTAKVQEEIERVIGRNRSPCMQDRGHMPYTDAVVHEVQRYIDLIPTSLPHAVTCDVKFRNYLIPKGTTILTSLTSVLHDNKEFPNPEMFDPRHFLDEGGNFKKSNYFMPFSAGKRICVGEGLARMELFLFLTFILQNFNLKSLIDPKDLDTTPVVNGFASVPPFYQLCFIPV

The assay concerns the target Cytochrome P450 2C19 (Homo sapiens) (UniProt P33261). Briefly: Cytochrome panel assay with activity outcomes. As to conditions: recombinant CYP, pro-luciferin dealkylation, luminescence, p450-cyp2c19; series mostly up to 57.1 µM; activity, negative = inhibition: at the top concentration.
For orientation: AC50 means the concentration giving half of the maximal activity seen. With `COc1ccccc1CNc1ncnc2ccc(-c3ccccc3C#N)cc12`, the AC50 was 7.94 µM (active).

As to `C=CCn1c(=O)c2c(nc(-c3ccc(S(=O)(=O)O)cc3)n2C)n(C)c1=O`, the “activity, negative = inhibition” value is 21.2%.

On to `Cn1cnc([N+](=O)[O-])c1Sc1nc(N)nc2c1ncn2[C@H]1C[C@H](O)[C@@H](CO)O1`, for which the activity, negative = inhibition is 8.27% [at 11.4 µM].

Take `CCOC(=O)CSc1nnc(CSc2nc3sc4c(c3c(=O)[nH]2)CCCC4)n1-c1ccccc1`: the AC50 was 2.51 µM (active).

Consider `OC(CNCc1ccc(F)cc1)(c1ccc(F)cc1)c1ccc(F)cc1`, for which the AC50 was 7.94 µM (active).

With `CC(=O)OCCCN1c2ccccc2Nc2nnc(-c3ccccc3)cc21`, the AC50 is 7.08 µM (active).

`COc1ccc(CNc2cc(-c3cccnc3)ncn2)c(OC)c1`: the “activity, negative = inhibition” value was -41.7%.

As for `O=C(O)c1nnsc1-c1csnn1`, the activity, negative = inhibition is -19.5% [at 11.4 µM].

In the case of `CN1CCCC[C@@H]1CCN1CCCCC1`, the activity, negative = inhibition was 26.3% [at 11.4 µM].

Regarding `O=c1c(-c2ccc(F)cc2)nc2cncnc2n1C1CC1`, the “activity, negative = inhibition” value was 4.09%.

For `CC1(C)O[C@@H]2O[C@H]([C@H](O)CO/N=C3/[C@H]4O[C@@H]4[C@@H](O)[C@H]4[C@H]3CCn3c(=O)n(-c5ccccc5)c(=O)n34)[C@@H](O)[C@@H]2O1`, the activity, negative = inhibition is -36.7% [at 11.4 µM].

For the molecule `COc1ncc2nc(-c3cccs3)c(=O)n(-c3ccccc3)c2n1`, the “activity, negative = inhibition” value is -18.4%.

In the case of `COc1ccc(O[C@H]2C=C[C@@H](c3ccccc3)O[C@@H]2CON=C(C)C)cc1`, the activity, negative = inhibition was -28.2% [at 11.4 µM].

As for `COC(=O)Cc1cc(=O)n2[nH]c(C)c(-c3ccccc3)c2n1`, the “activity, negative = inhibition” value is -19%.

Consider `COc1ccc(COC(=O)N/N=C2/C[C@@H](O)[C@@H](O)[C@@H]3[C@H]4C(=O)N(c5ccc(F)cc5F)C(=O)[C@@H]4CC[C@@H]23)cc1`, for which the activity, negative = inhibition is -19.3% [at 11.4 µM].

On to `C[C@H]1/C=C\CC(=O)OC[C@H](C)C(=O)N2CCC[C@@H]2C(=O)OC1`, for which the “activity, negative = inhibition” value is -9.53% [at 11.4 µM].

As for `C[C@]12CC[C@H]3c4ccc(O)cc4CC[C@@H]3[C@H]1C/C(=N/O)[C@H]2O`, the activity, negative = inhibition is 27.1% [at 11.4 µM].

For `N[C@H](C(=O)O)c1ccc(C(=O)O)c(O)c1`, the AC50 entry was “inactive”.

On to `Cc1ccc(S(=O)(=O)N[C@H]2COC(=O)CC=C[C@@H](C)[C@H]3C=C[C@H](O)[C@@H](COC(=O)CC=C[C@H]2C)O3)cc1`, for which the activity, negative = inhibition was 14.2% [at 11.4 µM] and 5.29% [at 11.4 µM].

In the case of `COc1cccc(-c2nnc3n2N=C(C(C)(C)C)CS3)c1`, the AC50 is 2.82 µM (active).

As to `Cc1ccc(S(=O)(=O)N2CCN(S(C)(=O)=O)C2)cc1`, the AC50 was 11.2 µM (active).

Take `Cc1ccc(NC(=O)N/C=C/c2ccco2)cc1C`: the AC50 is 3.16 µM (active).

For the molecule `CC(CO)(CO)N=Cc1cc(I)cc(I)c1O`, the activity, negative = inhibition was -13.1% [at 11.4 µM].

Regarding `COC(=O)[C@@H]1CC[C@H](C)[C@@H](c2ccc(C)cc2)N1C(=O)c1ccc(/C=N\OCC[C@@H]2C=C[C@H](OC(C)=O)[C@H](COC(C)=O)O2)cc1`, the activity, negative = inhibition was -15.5% [at 11.4 µM].

With `CCSc1nc2c(c(=O)[nH]1)C(c1ccncc1)C(C(=O)OC(C)C)=C(C)N2` (stereo unspecified), the AC50 was 0.708 µM (active).

With `O=S1(=O)OC(c2ccc(O)cc2)(c2ccc(O)cc2)c2ccccc21`, the activity, negative = inhibition was 28.4% [at 11.4 µM].

`COc1cccc(-c2cncnc2NCc2cccc(C)c2)c1`: the AC50 is 0.794 µM (active).

Turning to `CCCCSC(=S)N(C)C1CCS(=O)(=O)C1` (stereo unspecified), the AC50 was 3.98 µM (active).

With `COc1ccccc1-c1nc(NC2CC2)c2ccccc2n1`, the “activity, negative = inhibition” value was -15.4%.

Take `C[N+]1(C)CCc2cc3c(cc2[C@@H]1[C@@H]1C(=O)Oc2c1ccc1c2OCO1)OCO3`: the AC50 result was “inactive”.

Take `COc1ccccc1CCn1c(=O)c(-c2cccc(F)c2)nc2cncnc21`: the AC50 is 1 µM (active).

Regarding `Cc1noc(C)c1-c1nccc(N(C)Cc2ccco2)n1`, the AC50 is 1 µM (active).

For `COc1ccccc1-c1cc(Nc2ccc(F)cc2)ncn1`, the AC50 is 7.94 µM (active).

Consider `C/C=C\C[C@@H](C)[C@@H](O)[C@H]1C(=O)N[C@@H](CC)C(=O)N(C)CC(=O)N(C)[C@@H](CC(C)C)C(=O)N[C@@H](C(C)C)C(=O)N(C)[C@@H](CC(C)C)C(=O)N[C@@H](C)C(=O)N[C@H](C)C(=O)N(C)[C@@H](CC(C)C)C(=O)N(C)[C@@H](CC(C)C)C(=O)N(C)[C@@H](C(C)C)C(=O)N1C`, for which the “activity, negative = inhibition” value is -9.22%.

Consider `COc1ccc(S(=O)(=O)Nc2ccc(S(=O)(=O)N3CCCCC3)cc2)cc1C`, for which the AC50 was 2.82 µM (active).

For `O=C(C1CCCN(S(=O)(=O)c2cccc3nsnc23)C1)N1CC=C(c2ccccc2)CC1` (stereo unspecified), the AC50 is 2.51 µM (active).

As to `Cc1c(N(C)C)c(=O)n(-c2ccccc2)n1C`, the activity, negative = inhibition is -8.86% [at 25.6 µM].

For the molecule `COc1ccccc1-c1nc(N(C)C)c2ccccc2n1`, the “activity, negative = inhibition” value is -17.2%.

As for `O=c1oc(-c2ccco2)nc2c1cnn2-c1ccccc1`, the AC50 is 7.08 µM (active).

Take `CCOc1ccccc1NC(=O)CN1CCC(NC(=O)c2ccccc2)CC1`: the AC50 was 1 µM (active).

Regarding `Clc1ccc(Sc2cc(N3CCOCC3)nc(-c3ccccc3)n2)cc1`, the AC50 is 3.55 µM (active).

`Fc1ccc(C2=Nn3c(Cc4ccccc4F)nnc3SC2)cc1`: the AC50 is 3.98 µM (active).

As for `COc1ccc(CNC(=O)C2CSC(=O)C2)cc1` (stereo unspecified), the AC50 entry is “inactive”.

Consider `COc1cccc(-c2ccc3ncnc(NCc4cccs4)c3c2)c1`, for which the AC50 was 10 µM (active).

As for `Cc1cc(C)c(S(=O)(=O)N2CCCCC2)c(C)c1N(C)S(=O)(=O)c1ccccc1`, the AC50 is 2.51 µM (active).

On to `COc1ccc2[nH]cc(CCNc3ncnc4ccc(-c5ccccc5OC)cc34)c2c1`, for which the AC50 is 2 µM (active).

With `Cc1ccc(-n2c(O)cnc2Nc2nc(C)cc(C)n2)cc1`, the “activity, negative = inhibition” value was -16.7%.

Turning to `CN(C)c1ccc(-c2cncnc2NCCN2CCOCC2)cc1`, the AC50 was 6.31 µM (active).

With `CCCCNC(=O)C1C2C=CC3(CN(Cc4ccccc4Cl)C(=O)C13)O2` (stereo unspecified), the AC50 is 20 µM (active).

Regarding `CN1CCN(c2ncc3nc(-c4ccc(Cl)cc4)c(=O)n(Cc4cccs4)c3n2)CC1`, the “activity, negative = inhibition” value is -10.7%.

With `Cc1ccc(C)c(/C(=N\N=C(N)N)C2CC2)c1`, the “activity, negative = inhibition” value is -19.5% [at 11.4 µM].

With `N#Cc1c(NC(=O)C(F)(F)F)sc2c3c(=O)c4ccccc4c(=O)c=3oc3ccccc3c12`, the AC50 is 0.501 µM (active).

For the molecule `CN(C)c1ccc(-c2ccc3ncnc(-n4ccnc4)c3c2)cc1`, the AC50 was 10 µM (active).

Take `COc1cccc([C@H](O)Cn2cc(-c3ccc(CON=C(C)C)cc3)nn2)c1`: the activity, negative = inhibition is 6.04% [at 11.4 µM].

Regarding `CCCCN1C(=O)C(NC(=O)C2CC2)(C(F)(F)F)C2=C1CC(C)(C)CC2=O` (stereo unspecified), the AC50 is 20 µM (active).

For `O=C(Cc1ccc(Cl)cc1)Nc1cccc(-c2nnc(-c3ccco3)o2)c1`, the AC50 was 0.0158 µM (active).

Values taken from PubChem BioAssay AID1851 (National Center for Advancing Translational Sciences (NCATS), 2009).
